{
  "source": "PubChem BioAssay (Tox21)",
  "note": "Records with an inconclusive call do not appear. Unmarked numbers belong to inactive results. Calls of active or inactive are those of the source. The call rests on the fitted dose curve; in most records, active means well fitted cell-killing curve with a large enough effect in the repeat runs; inconclusive means weak or mixed curves, or effect the other way; inactive means flat fitted curve, though single readings scatter. On the % scale 0 is the no-effect control and ±100 the full control effect.",
  "data": [
    {"test": "qHTS RealTime-Glo MT Cell Viability Assay in HEK293 cells - 16 hour (AID 1224872); further: top concentration of the series differs between compounds; nearly all actives have a fitted effect of over 50% in size", "settings": "RealTime-Glo luminescence; series mostly up to 76.8 µM", "from_the_text": "National Center for Advancing Translational Sciences [NCATS]\nNIH Chemical Genomics Center [NCGC]\nU.S. Environmental Protection Agency [EPA]\nNational Institutes of Environmental Health Sciences [NIEHS]\nNational Toxicology Program [NTP]\nU.S. Food and Drug Administration [FDA]\nMeasure of cell viability is critical in the cell-base assay. Analysis of cell viability is necessary for the characterization of cell responses to cytotoxic drugs and environmental stress. A RealTime-Glo MT Cell Viability Assay to monitor cell viability in real time of continues cell culture during 40 hours of compound treatment was used to screen Tox21 10K library compounds in Hek293 cells. The RealTime-Glo MT Cell Viability Assay is a nonlytic, homogeneous, bioluminescent method to measure cell viability in real time using a simple, plate-based method. The assay involves adding NanoLuc luciferase and a cell-permeant prosubstrate to cells in culture. Viable cells reduce the proprietary prosubstrate to generate a substrate for NanoLuc luciferase. This substrate diffuses from cells into the surrounding culture medium, where it is rapidly used by the NanoLuc Enzyme to produce a luminescent signal. The signal correlates with the number of viable cells, making the assay well suited for cytotoxicity studies.\nTox21 Assay Protocol Summary:\nThe mixture of Hek293 cell suspension and reagents were dispensed at 600cells/6 ul/well in 1536-well tissue culture treated black solid bottom plates using a Multidrop dispenser. After the assay plates were incubated at a 37 C/5% CO2 incubator for 5 hours, 23 nL of compounds dissolved in DMSO, positive and negative controls was transferred to the assay plate by a pintool work station. The plates were incubated at 37 C for 40 hours. The luminescence intensity were measured at 0h, 8h, 16h, 24h, 32h and 40h time points using ViewLux plate reader during compound treatment.", "values": [
      {"smiles": "CCOC(=O)CN1CCCC1=O", "outcome": "inactive"},
      {"smiles": "C=CCN(CC=C)CC=C", "outcome": "inactive"},
      {"smiles": "CC(C)(C)NCC(O)COc1cccc2c1CCC(=O)N2", "note": "(stereo not given)", "outcome": "inactive"},
      {"smiles": "CC(C)(C)c1ccc(C(=O)CCCCl)cc1", "outcome": "inactive"},
      {"smiles": "O=C(O)Cc1c(Cl)ccc(Cl)c1Cl", "outcome": "inactive"},
      {"smiles": "CC12CCCC=C1C(=O)OC2=O", "note": "(stereo not given)", "outcome": "inactive"},
      {"smiles": "Cc1cccc(N)n1", "outcome": "inactive"},
      {"smiles": "c1cc2ccc3ccc4ccc5cccc6c(c1)c2c3c4c56", "activity change, negative = cytotoxicity": "-0.658% [at 2.72 µM]"},
      {"smiles": "O=Cc1ccccc1S(=O)(=O)O", "outcome": "inactive"},
      {"smiles": "O=C1CCCc2c(O)cccc21", "outcome": "inactive"},
      {"smiles": "Clc1ccc2c(c1)Nc1ccccc1S2", "outcome": "inactive"},
      {"smiles": "C[C@@H](CN1CC(=O)NC(=O)C1)N1CC(=O)NC(=O)C1", "outcome": "inactive"},
      {"smiles": "Nc1ccc(C(=O)NCC(=O)O)cc1", "outcome": "inactive"},
      {"smiles": "CCCCCCCCCCCCCCCC(=O)OC", "activity change, negative = cytotoxicity": "-4.38% [at 15.8 µM]"},
      {"smiles": "CC(C)(O)c1ccc(C(C)(C)O)cc1", "outcome": "inactive"},
      {"smiles": "N#Cc1cc(NC(=O)C(=O)O)c(Cl)c(NC(=O)C(=O)O)c1", "outcome": "inactive"},
      {"smiles": "Cc1ccc(O)c(C(=O)c2ccccc2)c1", "outcome": "inactive"},
      {"smiles": "COC(=O)c1cc(Cl)c(NC(C)=O)cc1OC", "outcome": "inactive"},
      {"smiles": "O=C[C@@H](O)[C@H](O)[C@H](O)CO", "outcome": "inactive"},
      {"smiles": "CC(C)(C)OC(=O)c1ccccc1C(=O)O", "outcome": "inactive"},
      {"smiles": "CC1(C)S[C@@H]2[C@H](NC(=O)Cc3ccccc3)C(=O)N2[C@H]1C(=O)O", "note": "(tested in a mixture with another compound)", "outcome": "inactive"},
      {"smiles": "CCCCCCCC(=O)N(C)C", "outcome": "inactive"},
      {"smiles": "CN(C)CCC[C@@]1(c2ccc(F)cc2)OCc2cc(C#N)ccc21", "outcome": "inactive"},
      {"smiles": "CCN1CCN(C(=O)N[C@@H](C(=O)N[C@@H]2C(=O)N3C(C(=O)O)=C(CSc4nnnn4C)CS[C@H]23)c2ccc(O)cc2)C(=O)C1=O", "outcome": "inactive"},
      {"smiles": "CCOc1ccccc1OCCN[C@H](C)Cc1ccc(OC)c(S(N)(=O)=O)c1", "outcome": "inactive"},
      {"smiles": "CCCC(=O)CC", "outcome": "inactive"},
      {"smiles": "CCOCCOCCOC(C)=O", "outcome": "inactive"},
      {"smiles": "N=C(N)N1CCc2ccccc2C1", "activity change, negative = cytotoxicity": "1.8% [at 6.97 µM]"},
      {"smiles": "CNCCc1ccccn1", "outcome": "inactive"},
      {"smiles": "C=CCOC(=O)CCCCCCCC", "outcome": "inactive"},
      {"smiles": "CCCCCCC(=O)c1ccccc1", "outcome": "inactive"},
      {"smiles": "CC(C)C[P+](C)(CC(C)C)CC(C)C", "outcome": "inactive"},
      {"smiles": "C/C=C/C(=O)CCCC", "outcome": "inactive"},
      {"smiles": "C=CCN1CCc2nc(N)sc2CC1", "outcome": "inactive"},
      {"smiles": "CCCCCCCCC1CO1", "note": "(stereo not given)", "outcome": "inactive"},
      {"smiles": "BrCCOc1ccccc1", "outcome": "inactive"},
      {"smiles": "CN1CCN(C(=O)C2CCCCC2)CC1", "outcome": "inactive"},
      {"smiles": "CSC(=O)c1cccc2nnsc12", "outcome": "inactive"},
      {"smiles": "CC(=O)OCC(=O)[C@@]1(O)CC[C@H]2[C@@H]3CCC4=CC(=O)C=C[C@]4(C)[C@H]3[C@@H](O)C[C@@]21C", "outcome": "inactive"},
      {"smiles": "CC(C)(C)c1ccc(N)cc1", "outcome": "inactive"}
    ]}
  ]
}
